Among the data in PubChem BioAssay (EPA / NIEHS) are outcome and AC50 values, retold here.

The source made the active and inactive calls. How the source made its calls: active means hit-call score of the fitted dose curve at least 0.9, where 1 is the maximum; inactive means score below 0.9.

One experiment in a line: ATG_TA_CIS: Attagene CIS-FACTORIAL HepG2 Assay for human TA Basal Promoter (AID 2282964). To be noted: HepG2 Attagene CIS-factorial TA basal promoter reporter; actives raise or lower the signal. The essentials: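 Steps: transfect HepG2 with MRTUs; dose 24 h; isolate RNA, DNase-treat, reverse-transcribe; PCR and FAM-label reporter cDNA; digest with HpaI 2h at 37 C; run capillary electrophoresis. Activity fitted both directions against DMSO.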
In the case of `C=CCOC(=O)CCCCCC`, the result was inactive.

In the case of `OC[C@H]1O[C@@H]2O[C@H]3[C@H](O)[C@@H](O)[C@@H](O[C@H]4[C@H](O)[C@@H](O)[C@@H](O[C@H]5[C@H](O)[C@@H](O)[C@@H](O[C@H]6[C@H](O)[C@@H](O)[C@@H](O[C@H]7[C@H](O)[C@@H](O)[C@@H](O[C@H]8[C@H](O)[C@@H](O)[C@@H](O[C@H]9[C@H](O)[C@@H](O)[C@@H](O[C@H]1[C@H](O)[C@H]2O)O[C@@H]9CO)O[C@@H]8CO)O[C@@H]7CO)O[C@@H]6CO)O[C@@H]5CO)O[C@@H]4CO)O[C@@H]3CO`, the call was inactive.

`CCO/C=C1\N=C(c2ccccc2)OC1=O`: the outcome was inactive.

On to `C#CC(C)N(C)C(=O)Nc1ccc(Cl)cc1` (stereo not given), for which the outcome was inactive.

Turning to `FC(F)(F)COCC(F)(F)F`, the call was inactive.

Consider `C=C(C)C(=O)OCCOCCOCCOC(=O)C(=C)C`, for which the result was inactive.

As for `[Cl][Au]([Cl])[Cl]`, the molecule was classed as inactive.

A short description of a further experiment: ATG_TCF_b_cat_CIS: Attagene CIS-FACTORIAL HepG2 Assay for human T-Cell-Factor with beta-catenin (TCF/b-cat) (AID 2282965). To be noted: HepG2 TCF/beta-catenin cis-reporter transcription, actives raise or lower the signal. In short, it runs like this:
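In this cis-format system, transfected HepG2 cells report endogenous transcription factor activity. Readout after 24 h exposure is reporter transcript abundance from RT-PCR and capillary electrophoresis, analysed for gain or loss of signal versus DMSO.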
For the molecule `CCCC(O)C(O)CO` (stereo not given), the molecule was called inactive.

Consider `COCCc1ccc(OCC(O)CNC(C)C)cc1` (stereo not given), for which the molecule was called inactive.

With `NCCNc1cccc2ccccc12`, the AC50 is 49.8 µM (active).

Regarding `CC(C)=CCCC(C)CC(=O)O` (stereo not given), the molecule was called inactive.

Turning to `Cc1c(OCC(F)(F)F)ccnc1CS(=O)c1nc2ccccc2[nH]1` (stereo not given), the concentration at half-maximal activity (AC50) was 57.7 µM (active).

For `Nc1ccc(NCCO)c([N+](=O)[O-])c1`, the outcome was inactive.

In the case of `CCOC(=O)c1ccc(N)cc1`, the outcome was inactive.

Regarding `Oc1ccc2cc(SSc3ccc4cc(O)ccc4c3)ccc2c1`, the molecule was classed as inactive.

For `CC1=CC[C@@]23C[C@@H]1C(C)(C)[C@@H]2CC[C@H]3C`, the molecule was classed as inactive.

For the molecule `C=C(C)CNCC`, the molecule was called inactive.

As to `CC(=O)NCCO`, the outcome was inactive.

On to `COC(=O)c1ccc(C)cc1C1=NC(C)(C(C)C)C(=O)N1` (stereo not given) (tested in a mixture with another compound), for which the call was inactive.

For `CN1C(=O)c2ccccc2C1=O`, the molecule was called inactive.

`OCCCCC(O)CO` (stereo not given): the outcome was inactive.

On to `CCCCCCCCCCCC(=O)OC[C@@H](O)[C@H]1OC[C@H](O)[C@H]1O`, for which the call was inactive.

As to `CCCCCC(C)=O`, the molecule was classed as inactive.

As to `C[C@H](CCC(=O)NCC(=O)O)[C@H]1CC[C@H]2[C@@H]3[C@H](O)C[C@@H]4C[C@H](O)CC[C@]4(C)[C@H]3C[C@H](O)[C@]12C`, the result was inactive.

Take `CC(C=O)Cc1ccc(C(C)(C)C)cc1` (stereo not given): the outcome was inactive.

For the molecule `CN1CCOCC1`, the result was inactive.

Turning to `c1ccc(CN(Cc2ccccc2)Cc2ccccc2)cc1`, the molecule was called inactive.

Consider `CC/C=C\CC/C=C/CO`, for which the call was inactive.

Regarding `CCCC(=O)c1ccccc1`, the result was inactive.

On to `CCCCCCC(=O)c1ccccc1`, for which the molecule was classed as inactive.

For the molecule `O=C1OC(=O)c2c(Cl)c(Cl)c(Cl)c(Cl)c21`, the call was inactive.

As for `CCCCSCCCC`, the molecule was classed as inactive.

On to `C=C(CC(=O)O)C(=O)O`, for which the molecule was classed as inactive.

Take `C=CCOC(=O)CCCCCC`: the molecule was classed as inactive.

In the case of `OC[C@H]1O[C@@H]2O[C@H]3[C@H](O)[C@@H](O)[C@@H](O[C@H]4[C@H](O)[C@@H](O)[C@@H](O[C@H]5[C@H](O)[C@@H](O)[C@@H](O[C@H]6[C@H](O)[C@@H](O)[C@@H](O[C@H]7[C@H](O)[C@@H](O)[C@@H](O[C@H]8[C@H](O)[C@@H](O)[C@@H](O[C@H]9[C@H](O)[C@@H](O)[C@@H](O[C@H]1[C@H](O)[C@H]2O)O[C@@H]9CO)O[C@@H]8CO)O[C@@H]7CO)O[C@@H]6CO)O[C@@H]5CO)O[C@@H]4CO)O[C@@H]3CO`, the outcome was inactive.

For `C#CC(C)N(C)C(=O)Nc1ccc(Cl)cc1` (stereo not given), the molecule was called inactive.

Regarding `FC(F)(F)COCC(F)(F)F`, the molecule was classed as inactive.

In the case of `O=C(Nc1ccc2c(O)c(N=Nc3ccc(N=Nc4ccc(S(=O)(=O)O)cc4)cc3)c(S(=O)(=O)O)cc2c1)c1ccccc1`, the outcome was inactive.

For `C=C(C)C(=O)OCCOCCOCCOC(=O)C(=C)C`, the molecule was classed as inactive.

As to `[Cl][Au]([Cl])[Cl]`, the molecule was called inactive.
